# Measurements from paper PMC5540273 (PLoS ONE, 2017).
# Key:
# Conditions in all cases: concentration: 1 μM,replicates: in singlicate; n = 1
# [1] = tested on: MTOR
# [2] = tested on: MUSK
# [3] = tested on: MYLK2
# [4] = tested on: MYLK4
# [5] = tested on: MYLK
# [6] = tested on: MYO3A
# [7] = tested on: MYO3B
# [8] = tested on: T1, NDR1
# T1 construct: gene STK38
# [9] = tested on: NDR2
# [10] = tested on: NEK10
# 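Note: KINOMEscan kinase panel screen.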
Structure (SMILES),%Inh [1] [%],%Inh [2] [%],%Inh [3] [%],%Inh [4] [%],%Inh [5] [%],%Inh [6] [%],%Inh [7] [%],%Inh [8] [%],%Inh [9] [%],%Inh [10] [%]
Cn1ccc2ncnc(Oc3ccc(NC(=O)Nc4cnn(C(C)(C)C)c4)c(Cl)c3)c21,0,21,4,11,0,1,9,6,8,14
OCCn1cc(-c2cnc3nnn(Cc4ccc5ncccc5c4)c3n2)cn1,52,0,0,0,3,0,0,7,4,0
Cn1ccc2ncnc(Oc3ccc(NC(=O)Nc4cccc(C(F)(F)F)c4)c(F)c3)c21,10,99.4,0,7,19,8,49,10,8,7
CC(C)S(=O)(=O)N1CCN(Cc2ccc3c(c2)nc(NC(=O)c2ccsc2)n3C[C@H](O)c2ccccc2)CC1 [GW635815],14,27,15,0,16,8,0,35,24,2
Cl.c1ccc(Oc2ccc(Nc3ccnc4cc(-c5ccc(CN6CCNCC6)o5)ccc34)cc2)nc1 [GW567142],0,0,0,8,1,7,0,10,4,3
Cc1n[nH]c2cc(Nc3ccnc(Nc4cccc(CN5CCOCC5)c4)n3)ccc12 [GW682569],14,15,9,17,21,22,0,25,14,9
O=c1[nH]cc(-c2ccc(O)cc2)c2sc(-c3ccncc3)cc12 [GSK1033723],18,0,33,44,26,0,0,38,8,12
C[C@@H](Oc1cc(-n2cnc3ccc(-c4ccncc4)cc32)sc1C(N)=O)c1ccccc1Cl [GSK483724],32,28,48,94.9,13,0,0,10,0,12
Cn1ccc2ncnc(Oc3ccc(NC(=O)Nc4cc(C(C)(C)C)on4)c(Cl)c3)c21,37,80,13,0,17,0,40,0,1,0
FC(F)(F)c1cc(Br)cc(Nc2nccc(-c3cnn4ncccc34)n2)c1 [GW810578],0,18,1,29,8,9,8,19,13,40
CCn1c(-c2nonc2N)nc2cncc(Br)c21 [SB-738004],15,0,16,16,31,39,3,38,35,43
COc1cccc(C2=C(Nc3cccc(Cl)c3)C(=O)NC2=O)c1 [SB-341556],8,9,0,23,0,0,0,0,0,73
O=C1NCCc2[nH]c(-c3ccncc3)cc21,0,34,20,5,33,7,,20,0,14
COC(=O)Nc1nc2cc(Oc3ccc(NC(=O)Nc4cc(C(F)(F)F)ccc4Cl)cc3)ccc2[nH]1.Cl [GW697465],19,99.2,6,0,0,11,0,8,0,13
Cl.Nc1n[nH]c2cc(-c3ccccn3)ccc12 [GSK2189892],0,0,5,29,18,0,0,0,0,2
O=C(Nc1cccc(Oc2ccc3nccn3n2)c1)Nc1cccc(C(F)(F)F)c1,23,51,0,0,0,0,3,0,0,0
CC(=O)Nc1ccc(-c2cc3ncnc(SCC(=O)O)c3s2)cc1,3,12,9,14,6,5,0,0,8,25
